Test results published in PubChem BioAssay (NCI).
Compounds without any hit were thinned out: in the full panel of roughly 79,000, 15% have a hit. The source made the active and inactive calls. Rule as the data show it: active = growth inhibition above about 70%; inactive = the rest.

Key:
[1] = NCI Yeast Anticancer Drug Screen. Data for the rad52 strain (AID 147);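 also: 0% = growth of vehicle-treated control cultures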; details: S. cerevisiae rad52 mutant growth inhibition, active compounds read high
Summary of the method: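 Screen used a yeast mutant impaired in DNA repair. After compound exposure, growth was measured. Values reflect inhibition compared with vehicle-treated cells.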

[2] = NCI Yeast Anticancer Drug Screen. Data for the wt1 strain (AID 149);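 also: 0% = growth of vehicle-treated wt1 cultures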; details: S. cerevisiae wt1 strain (SPY 50644) growth inhibition, active compounds read high
Summary of the method: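 wt1 yeast, compound-treated; % growth inhibition vs vehicle control.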

[3] = NCI Yeast Anticancer Drug Screen. Data for the rad50EPP+ strain (AID 151);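 also: 0% = growth of vehicle-treated control cultures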; details: S. cerevisiae rad50 mutant strain, active compounds read high
Summary of the method: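 Exposing the rad50EPP+ strain to each compound, growth was compared with vehicle-only cultures to give inhibition.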

[4] = NCI Yeast Anticancer Drug Screen. Data for the mgt1 strain (AID 153); details: S. cerevisiae mgt1 mutant growth inhibition, active compounds read high
Summary of the method: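 Genetically defined yeast (mgt1) treated with compound; inhibition of growth expressed against vehicle-treated controls.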

[5] = NCI Yeast Anticancer Drug Screen. Data for the rad50 strain (AID 155);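 also: 0% = growth of vehicle-only cultures of the same strain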; details: S. cerevisiae rad50 strain growth inhibition, active compounds read high
Summary of the method: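 Genetically altered yeast (DNA repair pathway); compound treatment; growth inhibition vs vehicle ctrl.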

[6] = NCI Yeast Anticancer Drug Screen. Data for the mec2-1 strain (AID 157); details: S. cerevisiae mec2-1 strain, active compounds read high
Summary of the method: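 Readout is yeast growth inhibition, normalised to vehicle-treated controls, in the mec2-1 strain exposed to compound.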

[7] = NCI Yeast Anticancer Drug Screen. Data for the rad14 strain (AID 159);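 also: 0% = growth of vehicle-treated control cultures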; details: S. cerevisiae rad14 strain growth inhibition, active compounds read high
Summary of the method: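 Test compounds were applied to a repair-deficient yeast strain. Its growth was then compared with that of cultures given vehicle alone, and inhibition was expressed relative to those controls.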

[8] = NCI Yeast Anticancer Drug Screen. Data for the sgs1 mgt1 strain (AID 161);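 also: 0% = growth of cultures given vehicle only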; details: S. cerevisiae sgs1 mgt1 strain, active compounds read high
Summary of the method: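 Compounds are added to genetically altered yeast, and growth is compared with cultures given vehicle alone to give percent inhibition.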

[9] = NCI Yeast Anticancer Drug Screen. Data for the CLN2oe strain (AID 163);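 also: 0% = growth of vehicle-only control cultures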; details: S. cerevisiae CLN2oe strain, active compounds read high
Summary of the method: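 Values reflect how much compound exposure reduced yeast growth, referenced to vehicle-exposed cells. Assay organism is a strain with a defined genetic change affecting cell-cycle control.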

[10] = NCI Yeast Anticancer Drug Screen. Data for the cln2 rad14 strain (AID 165);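 also: 0% = growth equal to vehicle treated cultures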; details: S. cerevisiae cln2 rad14 strain, active compounds read high
Summary of the method: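 Relative to vehicle controls, growth inhibition of compound-treated cln2 rad14 yeast was recorded.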

[11] = NCI Yeast Anticancer Drug Screen. Data for the bub3 strain (AID 167); details: S. cerevisiae bub3 mutant strain, active compounds read high
Summary of the method: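 Yeast carrying a defined mutation is treated with each compound, and growth is compared with that of vehicle-exposed cells to give inhibition.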

[12] = NCI Yeast Anticancer Drug Screen. Data for the wt2 strain (AID 169);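 also: 0% = growth of vehicle-treated yeast cultures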; details: S. cerevisiae wt2 strain growth inhibition, active compounds read high
Summary of the method: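 Values express reduction in yeast growth under compound treatment, referenced to vehicle-treated cells.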

[13] = NCI Yeast Anticancer Drug Screen. Data for the mlh1 strain (AID 171);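 also: 0% = growth of vehicle-treated control cultures of the same strain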; details: S. cerevisiae mlh1 strain growth inhibition, active compounds read high
Summary of the method: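 Steps: expose the defined-mutant yeast strain to compound; expose a parallel culture to vehicle; measure growth; express compound effect as inhibition relative to the vehicle culture.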

[14] = NCI Yeast Anticancer Drug Screen. Data for the sgs1 strain (AID 173);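 also: 0% = growth of vehicle-only control cultures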; details: S. cerevisiae sgs1 mutant, active compounds read high
Summary of the method: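 Treat defined-mutant yeast with compound; measure growth; calculate inhibition relative to vehicle-treated cells.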

[15] = NCI Yeast Anticancer Drug Screen. Data for the mlh1 rad18 strain (AID 175); details: S. cerevisiae mlh1 rad18 strain growth inhibition, active compounds read high
Summary of the method: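 Test agents were incubated with a yeast strain of defined genotype (DNA damage repair defect). Inhibition of growth was derived by comparison with vehicle-exposed cultures.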

[16] = NCI Yeast Anticancer Drug Screen. Data for the rad18 strain (AID 177); details: S. cerevisiae rad18 mutant growth inhibition, active compounds read high
Summary of the method: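 A genetically defined yeast mutant impaired in DNA damage repair was treated with test compounds, then its growth was measured against cultures receiving vehicle alone.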

[17] = at 5.0 µM (retest, dose inferred, filed as 0.5)
[18] = at 50.0 µM (retest, dose inferred, filed as 5.0)

Measured: growth inhibition

O=Cc1ccc(C(F)(F)F)cc1.[C-]#[O+].[C-]#[O+].[C-]#[O+].[Cr]
inactive: [1]; at 1.2 µM 9% | [1]; at 3.7 µM 17% | [1]; at 11.0 µM 39% | [1]; at 33.0 µM 65% | [2]; at 1.2 µM 0% | [2]; at 3.7 µM 2% | [2]; at 11.0 µM 8% | [2]; at 33.0 µM 15% | [2]; at 100.0 µM 17% | [3]; at 1.2 µM 12% | [3]; at 3.7 µM 20% | [3]; at 11.0 µM 37% | [3]; at 33.0 µM 46% | [3]; at 100.0 µM 33% | [4]; at 1.2 µM 1% | [4]; at 3.7 µM 1% | [4]; at 11.0 µM 20% | [4]; at 33.0 µM 11% | [4]; at 100.0 µM 17% | [5]; at 1.2 µM 6% | [5]; at 3.7 µM 11% | [5]; [17] 3% | [5]; at 11.0 µM 23% | [5]; at 33.0 µM 38% | [5]; at 50.0 µM 67.8% | [5]; at 100.0 µM 40% | [6]; at 1.2 µM 5% | [6]; at 3.7 µM 2% | [6]; [17] -7% | [6]; at 11.0 µM 5% | [6]; at 33.0 µM 8% | [6]; [18] 47% | [6]; at 50.0 µM 61.6% | [6]; at 100.0 µM 14% | [7]; at 1.2 µM 6% | [7]; at 3.7 µM 8% | [7]; at 11.0 µM 15% | [7]; at 33.0 µM 30% | [7]; at 100.0 µM 30% | [8]; [17] -18% | [9]; at 1.2 µM 0% | [9]; at 3.7 µM -2% | [9]; at 11.0 µM 2% | [9]; at 33.0 µM 15% | [9]; at 100.0 µM 23% | [10]; [17] -15% | [10]; [18] 58% | [10]; at 50.0 µM 63.6% | [11]; at 1.2 µM -7% | [11]; at 3.7 µM -1% | [11]; [17] -18% | [11]; at 11.0 µM 12% | [11]; at 33.0 µM 21% | [11]; [18] -7% | [11]; at 50.0 µM 66.2% | [11]; at 100.0 µM 31% | [12]; at 1.2 µM 3% | [12]; at 3.7 µM 8% | [12]; at 11.0 µM 23% | [12]; at 33.0 µM 39% | [12]; at 100.0 µM 33% | [13]; at 1.2 µM -1% | [13]; at 3.7 µM -4% | [13]; at 11.0 µM 7% | [13]; at 33.0 µM 8% | [13]; at 100.0 µM 7% | [14]; at 1.2 µM 12% | [14]; at 3.7 µM 11% | [14]; at 11.0 µM 40% | [14]; at 33.0 µM 62% | [14]; at 100.0 µM 64% | [15]; [17] 11% | [15]; at 50.0 µM 63.3% | [16]; at 1.2 µM 1% | [16]; at 3.7 µM 3% | [16]; at 11.0 µM 20% | [16]; at 33.0 µM 40% | [16]; at 100.0 µM 62%
active: [1]; at 100.0 µM 70% | [5]; [18] 75% | [8]; [18] 81% | [8]; at 50.0 µM 78.5% | [15]; [18] 78%

S=C1NC2(CCCCC2)NC12CCCCC2
inactive: [1]; at 1.2 µM -1% | [1]; at 3.7 µM -5% | [1]; at 11.0 µM -3% | [1]; at 33.0 µM 2% | [1]; at 100.0 µM -1% | [2]; at 1.2 µM -2% | [2]; at 3.7 µM -3% | [2]; at 11.0 µM 3% | [2]; at 33.0 µM 8% | [2]; at 100.0 µM 13% | [3]; at 1.2 µM -2% | [3]; at 3.7 µM 0% | [3]; at 11.0 µM 2% | [3]; at 33.0 µM 8% | [3]; at 100.0 µM 7% | [4]; at 1.2 µM -2% | [4]; at 3.7 µM -8% | [4]; at 11.0 µM 5% | [4]; at 33.0 µM 17% | [4]; at 100.0 µM 10% | [5]; at 1.2 µM 0% | [5]; at 3.7 µM 9% | [5]; [17] 11% | [5]; at 11.0 µM 19% | [5]; at 33.0 µM 19% | [5]; [18] 33% | [5]; at 50.0 µM 44.9% | [5]; at 100.0 µM 11% | [6]; at 1.2 µM -12% | [6]; at 3.7 µM -19% | [6]; [17] 3% | [6]; at 11.0 µM -18% | [6]; at 33.0 µM -1% | [6]; [18] 23% | [6]; at 50.0 µM 4.85% | [6]; at 100.0 µM 2% | [7]; at 1.2 µM -2% | [7]; at 3.7 µM -7% | [7]; at 11.0 µM -1% | [7]; at 33.0 µM 0% | [7]; at 100.0 µM 3% | [8]; [17] 30% | [8]; [18] 69% | [8]; at 50.0 µM 13.8% | [9]; at 1.2 µM -7% | [9]; at 3.7 µM -3% | [9]; at 11.0 µM -2% | [9]; at 33.0 µM 6% | [9]; at 100.0 µM 9% | [10]; [17] -30% | [10]; [18] 2% | [10]; at 50.0 µM -2% | [11]; at 1.2 µM -18% | [11]; at 3.7 µM -14% | [11]; [17] 16% | [11]; at 11.0 µM 3% | [11]; at 33.0 µM 2% | [11]; [18] 20% | [11]; at 50.0 µM 14.5% | [11]; at 100.0 µM 6% | [12]; at 1.2 µM -2% | [12]; at 3.7 µM -2% | [12]; at 11.0 µM 3% | [12]; at 33.0 µM 14% | [12]; at 100.0 µM 16% | [13]; at 1.2 µM -6% | [13]; at 3.7 µM -5% | [13]; at 11.0 µM 0% | [13]; at 33.0 µM 1% | [13]; at 100.0 µM -2% | [14]; at 1.2 µM -1% | [14]; at 3.7 µM -3% | [14]; at 11.0 µM 2% | [14]; at 33.0 µM 8% | [14]; at 100.0 µM 12% | [15]; [17] -9% | [15]; [18] 49% | [15]; at 50.0 µM 27.3% | [16]; at 1.2 µM -3% | [16]; at 3.7 µM -1% | [16]; at 11.0 µM 15% | [16]; at 33.0 µM 24% | [16]; at 100.0 µM 7%

O=C(O)CCCOc1cc(Cl)c(Cl)cc1Cl
active: [1]; at 100.0 µM 75% | [2]; at 100.0 µM 71% | [3]; at 100.0 µM 70% | [4]; at 100.0 µM 80% | [5]; [18] 98% | [5]; at 50.0 µM 82% | [5]; at 100.0 µM 78%
inactive: [1]; at 1.2 µM -13% | [1]; at 3.7 µM -4% | [1]; at 11.0 µM 1% | [1]; at 33.0 µM 45% | [2]; at 1.2 µM -1% | [2]; at 3.7 µM -9% | [2]; at 11.0 µM 2% | [2]; at 33.0 µM 22% | [3]; at 1.2 µM -10% | [3]; at 3.7 µM -6% | [3]; at 11.0 µM 13% | [3]; at 33.0 µM 43% | [4]; at 1.2 µM -17% | [4]; at 3.7 µM -32% | [4]; at 11.0 µM -13% | [4]; at 33.0 µM 35% | [5]; at 1.2 µM -10% | [5]; at 3.7 µM -17% | [5]; [17] 40% | [5]; at 11.0 µM -5% | [5]; at 33.0 µM 42% | [6]; at 1.2 µM -24% | [6]; at 3.7 µM -13%
